# Data taken from PubChem BioAssay.
# Inconclusive results are not listed. The source made the active and inactive calls. Unless noted, no stated cut-off is given here; in the data, active means inhibition above about 80%; inactive means the rest.
# Tests used:
# [1] = viability loss in pontine glioma line – cell-based, SU-DIPG-XIII, MIPE5.0, CellTiter-Glo, qHTS, dose response (AID 1347064; cut-off not given, nearly all actives have AC50 up to about 23 µM;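 on AC50: cells exposed to compound for 48 hours before the viability read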); settings: CellTiter-Glo ATP luminescence
# [2] = viability loss in pontine glioma line – cell-based, SU-DIPG-XXV, MIPE5.0, CellTiter-Glo, qHTS, dose response (AID 1347065; cut-off not given, nearly all actives have AC50 up to about 26 µM;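 further: cells exposed to compound for 48 hours before ATP readout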); settings: CellTiter-Glo ATP luminescence
# [3] = growth inhibition of DIPG cells – cell-based, MIPE5.0 library, qHTS (AID 1347068; cut-off not given, nearly all actives have IC50 up to about 30 µM;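 on IC50: cells exposed to compound for 48 hours before viability readout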); settings: SU-DIPG-XXV viability
# [4] = growth inhibition of DIPG cells – cell-based, MIPE4.0 library, CellTiter-Glo luminescence, qHTS (AID 1347066; cut-off not given, nearly all actives have AC50 up to about 30 µM;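 further: cells exposed to compound for 48 hours before readout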); settings: SU-DIPG-VI viability, CellTiter-Glo ATP luminescence
# [5] = viability loss with induced miR-34 in A549 – imaging, A549 dox-inducible miR-34, nuclei and caspase counts, primary screen (AID 1347080;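 active means compounds whose cell count with miR-34 switched on is under 0.7 times the count with it off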); settings: A549 miR-34 inducible, Hoechst nuclei count, 48 h
# [6] = MELAS cybrid and Rieske KO viability enhancers – cell-based, MELAS cybrids, Rieske KO mouse fibroblasts, CellTiter-Glo, primary screen (AID 1508586;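 active means mean z-score across replicates of 1.96 or higher in either the MELAS or the Rieske mutant cell line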;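 further: z relative to plate mean and SD of compound and empty wells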); settings: low glucose
# [7] = JHH-DIPG-1 glioma cell viability, MIPE5.0 library, CellTiter-Glo luminescence, qHTS (AID 1347067; cut-off not given, nearly all actives have AC50 up to about 26 µM;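 further: cells exposed to compound for 48 hours before readout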); settings: JHH-DIPG-1 glioma viability, CellTiter-Glo ATP luminescence
# [8] = growth inhibition, single agent or in combination, cell-based, chromothripsis tumors, cisplatin or BGB combos (AID 1671449); settings: LFS_MB_P medulloblastoma cells;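 further: cells exposed for 96 hours; 0% = vehicle DMSO and 100% = killing by high DMSO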
# [9] = growth inhibition, single agent and combos, cell-based, chromothripsis tumors, cisplatin or BGB combos (AID 1671450); settings: HDN33 neuroblastoma cells, stronger effect = higher value;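 further: cells exposed to compound for four days; 0% = vehicle DMSO and 100% = cell killing by high DMSO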
# [10] = growth inhibition, single agents and combos, ICB984, cell-based, cisplatin or BGB combos, synergistic combos for chromothripsis tumors (AID 1671451; call rule not given here;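 further: cells exposed for 96 hours before readout; 0% = vehicle DMSO and 100% = killing by high DMSO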); settings: ICB984 medulloblastoma cells, drug combinations, stronger effect = higher value
# [11] = growth inhibition, single agents and combos, LFS_MB_1R, cell-based, cisplatin or BGB combos, synergistic combos for chromothripsis tumors (AID 1671452); settings: LFS_MB_1R medulloblastoma cells, stronger effect = higher value;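 further: cells exposed for 96 hours before readout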
# [12] = growth inhibition, single agents and combos, HTB85, cell-based, BGB or cisplatin IC20 combos, synergistic combos for chromothripsis tumors (AID 1671453); settings: HTB85 osteosarcoma cells, drug combinations, stronger effect = higher value;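 further: cells exposed for 96 hours before readout; 0% = vehicle DMSO and 100% = high DMSO killing control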
# [13] = growth inhibition, single agents and combos, CRL2098, cell-based, BGB or cisplatin IC20 combos, synergistic combos for chromothripsis tumors (AID 1671454); settings: CRL2098 osteosarcoma cells, drug combinations, stronger effect = higher value;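 further: cells exposed for 96 h before readout; 0% = vehicle DMSO and 100% = killing by high DMSO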
# [14] = growth inhibition, single agents and combos, HD-MB03, cell-based, BGB or cisplatin IC20 combos, synergistic combos for chromothripsis tumors (AID 1671455; in the data active means inhibition above about 83%;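 further: 0% = vehicle DMSO and 100% = high DMSO as cytotoxic control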); settings: HD-MB03 medulloblastoma cells, stronger effect = higher value
# [15] = growth inhibition, single agents and combos, UWB1.289, cell-based, BGB or cisplatin combos, synergistic combos for chromothripsis tumors (AID 1671456); settings: UWB1.289 ovarian carcinoma cells, stronger effect = higher value;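 further: cells exposed to compound for four days; 0% = vehicle DMSO and 100% = killing by high DMSO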
# [16] = growth inhibition, single agents and combos, LFS_MB_2R, cell-based, cisplatin combos, synergistic combos for chromothripsis tumors (AID 1671457); settings: LFS_MB_2R medulloblastoma cells, stronger effect = higher value;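 further: cells exposed to compound for four days before readout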
# [17] = growth inhibition, MDA-MB-436, cell-based, BGB or cisplatin combos, synergistic combos for chromothripsis tumors (AID 1671458; call rule not given here;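 further: cells exposed for 96 hours; 0% = vehicle DMSO and 100% = killing by high DMSO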); settings: MDA-MB-436 breast carcinoma growth inhibition, drug combinations, stronger effect = higher value
# [18] = UWB1.289_BRCA1 ovarian cancer growth, cell-based, BGB or cisplatin combinations (AID 1671459); settings: UWB1.289 BRCA1 ovarian carcinoma, drug combinations, stronger effect = higher value
# [19] = drug combination toxicity in non-malignant astrocytes – cell-based, BGB or cisplatin IC20 combos, cytotoxicity control for chromothriptic childhood tumor combination screen (AID 1671460); settings: Human astrocytes, viability inhibition, drug combinations, at 0.5 µM, stronger effect = higher value;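 further: cells exposed to compounds for 96 hours before viability readout; 0% = vehicle and 100% = killing control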
# [20] = BT084 cell growth, single and combined drugs, ICGC_MB145, cisplatin and BGB IC40 combos (AID 1671461); settings: BT084 medulloblastoma cells, drug combinations, stronger effect = higher value;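 further: cells exposed to drugs for 96 hours; 0% = vehicle DMSO and 100% = high DMSO full killing control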
# [21] = RCMB18 cell growth, single agent and combined, cisplatin and BGB IC40 combos (AID 1671462); settings: RCMB18 medulloblastoma cells, stronger effect = higher value;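 further: cells exposed to compound for four days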
# [22] = CRL1545 cell growth, single agent and combined, cisplatin and BGB IC20 combos (AID 1671464); settings: CRL1545 osteosarcoma cells, stronger effect = higher value;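 further: cells exposed to compound for 96 hours before readout; 0% = vehicle DMSO and 100% = high DMSO killing control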
# [23] = stronger effect = lower value, cell number ratio, induced over uninduced
# [24] = measured here: relative caspase fold change +Dox/-Dox
# [25] = measured here: total cells with miR-34 induction, stronger effect = lower value
# [26] = measured here: total cells without miR-34 induction
# [27] = MELAS cybrid survival, CellTiter-Glo 48 h, stronger effect = higher value
# [28] = Rieske KO mouse fibroblast survival, CellTiter-Glo 72 h
# [29] = measured here: combination with BGB IC40, at 0.05 µM
# [30] = measured here: with BGB IC20 combination, at 0.5 µM
# [31] = measured here: with cisplatin IC20 combination, at 0.5 µM
# [32] = measured here: combination with cisplatin, at 0.5 µM
# [33] = measured here: combination with cisplatin, at 5 µM
smiles,measurement,setting,value
C=CCN(/C=C1\C(=O)O[C@@H](COC)[C@]2(C)C1=C(O)C(=O)C1=C2[C@@H](OC(C)=O)C[C@]2(C)C(=O)CC[C@H]12)CC=C,AC50,[1],16.6 µM (active)
same,AC50,[2],9.34 µM (active)
same,outcome,[3],inactive
CN(C)Cc1cccc(N=C(c2ccccc2)c2c(O)[nH]c3cc(C(=O)N(C)C)ccc23)c1,outcome,[1],inactive
same,outcome,[4],inactive
same,IC50,[3],18.6 µM (active)
same,fold change,[5]; [23],0.785 (inactive)
same,fold change,[5]; [24],1.01
same,cell count,[5]; [25],3180
same,cell count,[5]; [26],4050
same,z-score,[6]; [27],-0.347 (inactive)
same,z-score,[6]; [28],0.635
COc1cc(N2CCN(C)CC2)ccc1Nc1nccc(-c2cn(C)c3cnccc23)n1,AC50,[1],10.5 µM (active)
same,AC50,[2],13.2 µM (active)
same,AC50,[7],18.6 µM (active)
same,outcome,[3],inactive
same,fold change,[5]; [23],0.785 (inactive)
same,fold change,[5]; [24],1.02
same,cell count,[5]; [25],4990
same,cell count,[5]; [26],6360
same,z-score,[6]; [27],1.95 (inactive)
same,z-score,[6]; [28],-5.23
c1cc(Nc2cc(C3CC3)[nH]n2)nc(Nc2ccc3nc[nH]c3c2)n1,AC50,[1],0.468 µM (active)
same,AC50,[2],0.59 µM (active)
same,AC50,[7],0.742 µM (active)
same,IC50,[3],1.48 µM (active)
same,inhibition,"[8]; at 0.5 µM, stronger effect = higher value",-28.9% (inactive)
same,inhibition,"[8]; measured here: combination with BGB IC20, at 0.005 µM",-28.7%
same,inhibition,"[8]; measured here: combination with BGB IC40, at 0.005 µM",66.9%
same,inhibition,[8]; [29],3.2%
same,inhibition,"[8]; measured here: combination with cisplatin, at 0.5 µM, stronger effect = higher value",-45.7%
same,inhibition,"[8]; measured here: combination with cisplatin, at 5 µM, stronger effect = higher value",97.7%
same,inhibition,"[9]; BGB combo, at 5 µM",80.3%
same,inhibition,[9]; at 0.5 µM,13.6% (inactive)
same,inhibition,"[9]; cisplatin combo, at 5 µM",56.8%
same,inhibition,[9]; [30],15.5%
same,inhibition,[9]; [31],11.8%
same,inhibition,"[9]; single agent, at 5 µM",65%
same,inhibition,"[10]; BGB IC20 combo, at 0.005 µM",91.8%
same,inhibition,"[10]; BGB IC40 combo, at 0.005 µM",91.5%
same,inhibition,"[10]; BGB IC40 combo, at 0.05 µM",101%
same,inhibition,[10]; at 0.5 µM,-13.7% (inactive)
same,inhibition,"[10]; cisplatin combo, at 0.05 µM",102%
same,inhibition,"[10]; cisplatin combo, at 0.5 µM",-28%
same,inhibition,"[10]; cisplatin combo, at 5 µM",-12.8%
same,inhibition,"[10]; measured here: 5 uM single agent, at 5 µM",-7.27%
same,inhibition,[11]; at 0.5 µM,96.2% (active)
same,inhibition,[11]; [29],10.7%
same,inhibition,[11]; [32],97.7%
same,inhibition,[11]; [33],98.3%
same,inhibition,[12]; at 0.5 µM,92.1% (active)
same,inhibition,"[12]; measured here: with BGB IC20, at 0.5 µM",97.4%
same,inhibition,"[12]; measured here: with BGB IC20, at 5 µM",98.4%
same,inhibition,"[12]; measured here: with cisplatin IC20, at 0.5 µM",83.5%
same,inhibition,"[12]; measured here: with cisplatin IC20, at 5 µM",99.3%
same,inhibition,"[12]; single agent, at 5 µM",99.5%
same,inhibition,[13]; at 0.5 µM,28.9% (inactive)
same,inhibition,"[13]; measured here: combination with BGB at IC20, at 0.5 µM",57.3%
same,inhibition,"[13]; measured here: combination with cisplatin at IC20, at 0.5 µM",27.4%
same,inhibition,[14]; at 0.5 µM,31.9% (inactive)
same,inhibition,"[14]; measured here: combo with BGB at IC20, at 0.5 µM",43.7%
same,inhibition,"[14]; measured here: combo with cisplatin at IC20, at 0.5 µM",6.87%
same,inhibition,[15]; at 0.5 µM,67.4% (inactive)
same,inhibition,"[15]; measured here: inhibition with BGB combination, at 0.05 µM",37.1%
same,inhibition,"[15]; measured here: inhibition with cisplatin combination, at 0.05 µM",-9.86%
same,inhibition,[16]; at 0.5 µM,80.7% (active)
same,inhibition,[16]; [32],87.3%
same,inhibition,[16]; [33],91.1%
same,inhibition,[17]; at 0.5 µM,23.1% (inactive)
same,inhibition,"[17]; measured here: BGB combination, at 0.5 µM",22.4%
same,inhibition,"[17]; measured here: BGB combination, at 5 µM",75.1%
same,inhibition,"[17]; measured here: cisplatin combination, at 0.5 µM",5.08%
same,inhibition,"[17]; measured here: cisplatin combination, at 5 µM",88.8%
same,inhibition,"[18]; BGB combination, concentration series, at 5 µM",73.5%
same,inhibition,[18]; at 0.5 µM,79.3% (inactive)
same,inhibition,"[18]; cisplatin combination, concentration series, at 5 µM",72.2%
same,inhibition,[19],14.6% (inactive)
same,inhibition,[19]; measured here: combo with BGB IC20,33.6%
same,inhibition,[19]; measured here: combo with cisplatin IC20,-4.62%
same,inhibition,[20]; at 0.5 µM,44.8% (inactive)
same,inhibition,"[20]; cisplatin combination, at 0.5 µM",31.8%
same,inhibition,"[20]; cisplatin combination, at 5 µM",-81%
same,inhibition,"[20]; measured here: BGB IC40 combination 0.05 uM, at 0.05 µM",-10.1%
same,inhibition,"[20]; single agent, at 5 µM",22.9%
same,inhibition,[21]; at 0.5 µM,73.8% (inactive)
same,inhibition,"[21]; cisplatin combo, at 5 µM",83.5%
same,inhibition,"[21]; measured here: BGB IC40 combination, at 0.05 µM",22.4%
same,inhibition,[21]; [32],76.4%
same,inhibition,"[21]; single agent, at 5 µM",84.3%
same,inhibition,[22]; at 0.5 µM,-7.32% (inactive)
same,inhibition,[22]; [30],-9.54%
same,inhibition,[22]; [31],-7.92%
same,inhibition,"[22]; single agent, at 0.05 µM",-26.3%
same,inhibition,"[22]; single agent, at 5 µM",81.3%
